FBW7 activator = FBW7 E3 ligase activators, primary screen, biochemical, AlphaScreen, human. F-box/WD repeat-containing protein 7 (Homo sapiens), Q969H0. AlphaScreen FBW7–phospho-cyclin E peptide binding, activator screen. normalized activity (activation), % at 26.1 µM. 0.13% of 650,000 active. AID 1259310, 2017; in the data active = normalized activity above about 1.9%;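 also: purified mutant Fbw7 with reduced substrate affinity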
TEAD-YAP inh = TEAD-YAP interaction inhibition, primary screen, TEAD-YAP interaction inhibitor project, luminescence, HEK-TIYL cells; TEAD-Gal4/YAP UAS-luciferase luminescence; inhibition, % at 9.12 µM; 1.4% of 640,000 active; AID 1259422, 2018; in the data active = inhibition above about 32%
MITF primary = MITF inhibitors, primary screen, biochemical, AlphaScreen, human; AlphaScreen MITF homodimerization, bead proximity signal; inhibition, % at 2.6 µM; 0.91% of 650,000 active; in the data active = inhibition above about 50%
GPR151 ag = activators of human GPR151, primary screen, cell-based, PathHunter beta-arrestin, luminescence. PathHunter beta-arrestin GPR151 cells. activation, % at 11.2 µM. 1% of 650,000 active; in the data active = activation above about 4.9%
Target sequence (Q8TDV0 whole entry, looked up): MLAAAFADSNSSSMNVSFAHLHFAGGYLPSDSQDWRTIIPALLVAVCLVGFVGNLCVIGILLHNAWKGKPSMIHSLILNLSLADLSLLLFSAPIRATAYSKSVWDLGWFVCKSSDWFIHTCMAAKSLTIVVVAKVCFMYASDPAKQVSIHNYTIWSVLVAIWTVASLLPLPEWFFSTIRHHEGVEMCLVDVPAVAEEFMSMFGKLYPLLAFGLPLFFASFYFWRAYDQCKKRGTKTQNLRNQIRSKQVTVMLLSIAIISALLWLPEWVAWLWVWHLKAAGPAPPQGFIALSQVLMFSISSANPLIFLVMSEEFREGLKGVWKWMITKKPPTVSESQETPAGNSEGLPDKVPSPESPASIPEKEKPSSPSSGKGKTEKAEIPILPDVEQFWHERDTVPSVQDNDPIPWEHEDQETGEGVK
Numbers stand for hits; – = inactive. Rows were chosen to be rich in hits. Some 3.5% of all compounds tested hit in one or more screens of this group.

SMILES	FBW7 activator	TEAD-YAP inh	MITF primary	GPR151 ag
CC(=O)C1=C(c2ccccc2)NC(=O)NC1c1ccccc1OC(C)C (centres undefined)	–	–	–	–
O=c1[nH]c2cc(Cl)c(S(=O)(=O)Nc3ccc(OC(F)(F)F)cc3)cc2o1	–	–	–	–
CC(=O)Nc1ccc(Nc2nc(Nc3ccc(N4CCOCC4)cc3)nc3c2ncn3-c2ccsc2)cc1	–	38	–	–
O=C(CCC(=O)Nc1ccc(F)cc1)N/N=C/c1ccc(Br)cc1	–	–	–	–
CC(=O)c1c(C)oc2c1c1c(c3ccccc32)OCN(Cc2cccnc2)C1	–	–	–	–
COc1ccc(C2NC(=O)NC(C)=C2C(=O)Nc2ccc(Br)cc2)cc1 (centres undefined)	–	47	–	–
Cn1c(=O)c2c(nc(NCCO)n2Cc2cccc(Br)c2)n(C)c1=O	–	–	–	–
CCN1/C(=C/c2ccc3ccccc3[n+]2CC)Sc2cc(NC(C)=O)ccc21	–	–	–	–
Nc1ncnc(NN2CCOCC2)c1[N+](=O)[O-]	–	–	–	–
Oc1ccc(Br)cc1CN1CCN(CC2CC3C=CC2C3)CC1 (centres undefined)	–	–	–	–
CC(=O)N1CCc2c(sc(NC(=O)Cc3cccc4ccccc34)c2C#N)C1	–	54	–	–
CCCCCc1c2c(C)c(C(=O)OCC)nc-2cc2n1CC(C)=C2C	–	41	–	–
COc1cccc(/C=C2/N=C(c3ccc(OC)c(Br)c3)OC2=O)c1	–	–	–	–
CCNc1cc(C)nc(Nc2ccc(NC(=O)c3cc(OC)c(OC)c(OC)c3)cc2)n1	–	77	–	–
O=C(CCN1C(=O)/C(=C/C=C/c2ccccc2)SC1=S)Nc1ccccn1	–	–	–	–
CN(C)c1ccc(/C=N/Nc2cn[nH]c(=O)n2)cc1	–	81	–	–
COc1ccc(C(=O)NC(=S)NC(C)Cc2cccs2)cc1 (centres undefined)	–	–	–	–
CN1C(=O)/C(=C\c2cccc(Cl)c2)Sc2ccc(C(=O)O)cc21	–	–	–	–
CCOC(=O)c1cnc(SCc2cccc(F)c2)nc1N	–	–	–	–
COc1ccc(C2CC(C(F)(F)F)n3nc(C(=O)Nc4ccc(C)c(C)c4)c(Cl)c3N2)cc1OC (centres undefined)	–	–	–	–
CCOc1ccc(N(C(C)=O)C2=C(N3CCN(C)CC3)C(=O)c3ccccc3C2=O)cc1	–	90	–	–
N/C(=C\C(=O)c1cccs1)C(F)(F)F	–	–	–	–
CCc1n[nH]c(=S)n1/N=C/c1ccsc1	–	–	–	–
COC(=O)c1cccc(-n2c(C)cc(/C=C(/C#N)C(=O)NCc3ccco3)c2C)c1	–	–	–	–
CC(Cc1cccs1)NC(=O)CCc1nnc(Cc2ccc3c(c2)OCO3)o1 (centres undefined)	–	–	–	–
SMILES	FBW7 activator	TEAD-YAP inh	MITF primary	GPR151 ag
COc1ccc(-n2cc(C(=O)Nc3ccc(Cl)cc3)c3ccccc3c2=O)cc1	–	–	–	–
COc1ccc(Nc2nc(NCc3ccco3)c3ccccc3n2)cc1	–	50	–	–
O=C1CCCN1CCCNc1nc(NC2CC2)c2ncn(-c3ccsc3)c2n1	–	34	–	–
O=[N+]([O-])c1cccc(S(=O)(=O)N2CCCC(c3nc(-c4cccs4)no3)C2)c1 (centres undefined)	3.0	–	–	–
O=Cc1ccc(OCC(=O)Nc2ccc(F)cc2)c(Br)c1	–	–	–	–
COc1cccc2sc(Nc3nc(-c4cccnc4)cs3)nc12	–	39	–	–
COc1ccc(/C(N)=N/OC(=O)c2ccc(C)cc2Cl)cc1	–	–	–	–
O=C(Nc1nc2ccc(-c3cn[nH]c3)cc2s1)C1COc2ccc(F)cc2C1 (centres undefined)	–	47.8	–	–
CCOc1cc(CN2CCN(C(=O)c3cccc(Cl)c3)CC2)ccc1OC	–	–	–	–
O=C(Nc1ccc(F)cc1)c1cccc(Cl)c1	–	–	–	–
CCn1c(CN2CCN(c3ccccc3)CC2)nc2c1c(=O)n(C)c(=O)n2C	–	46	–	–
COC(=O)c1ccccc1NC(=O)CN(c1ccc(OC)c(OC)c1)S(=O)(=O)c1ccc(C)cc1	–	–	–	–
CCOc1ccc2nc(N3CCN(C(=O)C(C)C)CC3)sc2c1	–	–	–	–
O=C(c1cc(-c2cccs2)n(CC(=O)N2CCCc3ccccc32)n1)N1CCOCC1	–	51	–	–
CCc1c(C(=O)c2ccccc2)oc2ccc3c(C)cc(=O)oc3c12	–	41	–	–
COc1cc2oc(C(=O)O)c(C)c2cc1Br	–	–	–	–
CC1CCN(c2ccc3nc4ccccc4c(=O)n3n2)CC1	–	76	–	–
O=C(CN1C(=O)/C(=C\c2ccccc2)Oc2ccccc21)NC1CCCCC1	–	–	–	–
COc1ccc(CCNc2nc(-c3ccc(C(=O)NC4CC4)cc3)nc3c2ncn3C2CCCCC2)cc1	–	51.2	–	–
Clc1ccc(-c2nnc3n2N=C(c2ccccc2)CS3)cc1	–	–	–	–
Cc1ccc(C(=O)Nc2ccc(OCC(=O)O)cc2)cc1	–	37	–	–
O=C(Nc1ccc2c(c1)CN(C(=O)c1csnn1)CC2)c1ccc(C(F)(F)F)cc1	–	33	–	–
CCCCNC1CCN(c2cccc(NC(=O)c3ccccc3OC)c2)CC1	–	41	–	–
O=C(CCc1nnc(CCc2c[nH]c3ccccc23)o1)N1CCN(CC2CC2)CC1	–	–	–	–
O=C(CN1CCCC1)N/N=C/c1c(O)ccc2ccccc12	–	88	58	–
SMILES	FBW7 activator	TEAD-YAP inh	MITF primary	GPR151 ag
CCOC(=O)c1c(C)oc2ccc(N(C(=O)c3ccncc3)S(=O)(=O)c3ccc(C)cc3)cc12	–	48	–	–
COC(=O)c1c(NC(=O)c2ccco2)sc(C(=O)Nc2ccc(C)cc2)c1C	–	34	–	–
O=C(Nc1cccc(O)c1)c1cc(-c2ccc(F)cc2)on1	–	89	–	–
COc1ccc(S(=O)(=O)N2CCN(c3ccccc3F)CC2)cc1C	–	–	–	–
Cc1cc(/C=C2\SC(=Nc3ccccc3)NC2=O)c(C)n1-c1ccccc1	–	53.2	–	–
Oc1ccc(CNc2cccc(Br)c2)c2cccnc12	–	–	–	–
CC(=O)N(C1=C(N2CCOCC2)C(=O)c2ccccc2C1=O)c1ccccc1	–	64	–	–
CC(=O)N1CCc2c(sc(NC(=O)CCc3ccccc3)c2C#N)C1	–	54	–	–
O=C(Sc1cccc2cccnc12)N1CCOCC1	–	–	–	–
Cc1nc2c(cnn2-c2ccccc2)c(=O)n1-c1cccc2ccccc12	–	37	–	–
OC(c1ccccc1)(c1ccccc1)c1nc2ccccc2n1Cc1cccc(Br)c1	–	–	–	–

Source: PubChem BioAssay
